For 70 compounds, inhibition results are on record in PubChem BioAssay AID488857 (Sanford-Burnham Center for Chemical Genomics, 2010).

Among all 1,400 compounds or so, about 560 (40%) were called active.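 The calls were made as follows: active = mean inhibition over duplicate tests at 10 µM above 50%; inactive = the rest.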 The set was probably picked from earlier hits. The list shows a part of the results.

Usually inhibition stands for the relative decrease from the control value, in per cent.

The test can be described thus: ASC/caspase-1 reporter retest in S. cerevisiae at one dose, specificity check for NALP1 project (AID 488857). Conditions: S. cerevisiae ASC/Caspase-1, beta-galactosidase luminescence, 24 h; at 10 µM; stronger effect = higher value.
As for `Cc1cc(N/N=C/c2ccc(Cl)cc2)nc(NCc2ccccc2)n1`, the inhibition was 78.7% (active).
Next, `O=C1c2ccccc2C(O)N1c1cccnc1` (stereo not given): 23.4% (inactive); `Cc1cc(N/N=C/c2cccc(Cl)c2)nc(NCc2ccccc2)n1`: 55.9% (active).
Next, `Cc1cc(C)cc(C(=O)OCC(=O)NCCNC(=O)COC(=O)c2cc(C)cc(C)c2)c1`: 23.8% (inactive); `Cc1cc(Cl)c(OCCOCCN2CCC(C)CC2)c(Br)c1`: 53.7% (active).
Next, `Cc1ccc(-n2nnnc2C(Cl)c2nnnn2-c2ccc(C)cc2)cc1`: 40.1% (inactive).
As to `O=[N+]([O-])c1cc(S(=O)(=O)N2CCCCCC2)ccc1F`, the inhibition was 86.2% (active).
Next, `COC(=O)c1ccccc1NC(=O)N1CCN(C/C=C/c2ccccc2)CC1`: 42.6% (inactive); `c1cnc2c(c1)ccc1cccnc12`: 84.1% (active).
As for `CCOCCCNCc1ccc(OCc2ccccc2Cl)cc1`, the inhibition was 45.9% (inactive).
Next, `COc1ccccc1NS(=O)(=O)c1ccc(NC(=O)Cc2cccs2)cc1`: 33.9% (inactive).
For `Cc1cccc(C)c1C(OCCN(C)C)C1CCCCC1` (stereo not given), the inhibition is 35.5% (inactive).
Next, `COc1ccccc1N1CCN(C(=O)CSc2ncnc3scc(-c4ccccc4)c23)CC1`: 44.1% (inactive); `O=C(CCC1CCCCC1)N1CCN(Cc2ccc3c(c2)OCO3)CC1`: 67% (active); `CC(C)c1ccc(-c2c(C#N)c(N)nc3c2CCCCC3)cc1`: 23.8% (inactive).
Regarding `Cc1c(C(=O)NCC2COc3ccccc3O2)oc2ccc(S(=O)(=O)N3CC(C)CC(C)C3)cc12` (stereo not given), the inhibition is 30.4% (inactive).
`CCOC(=O)c1nn(-c2ccc(C)cc2)cc1C(=O)c1ccccc1`: the inhibition was 64.8% (active).
Next, `COc1cc(/C=C2/CCc3ccccc3C2=O)cc(OC)c1OC`: 69.8% (active).
On to `COc1ccc(/C=C2\SC(N3CCc4ccccc4C3)=NC2=O)cc1`, for which the inhibition was 76.5% (active).
Next, `O=C(Cn1c(=O)oc2ccccc21)Nc1ccc(Cl)cc1`: 33.4% (inactive); `Cc1cc(C)n(CCOc2ccc(Cl)cc2Cl)n1`: 56.7% (active); `C/C(=C(\C#N)C(=O)NCc1ccccc1)N(C)C`: 34.8% (inactive).
On to `Clc1cccc(OCCN2CCN(CCOc3cccc(Cl)c3)CC2)c1`, for which the inhibition was 65.6% (active).
On to `CN(C)c1ccc(N=C/C=C2/N(C)c3ccccc3C2(C)C)cc1`, for which the inhibition was 56.5% (active).
Turning to `N#Cc1cccc(N=Cc2c(O)ccc3ccccc23)c1`, the inhibition was 30.4% (inactive).
Next, `c1csc(C2Nc3ccccc3-c3nc4ccccc4n32)c1` (stereo not given): 64.8% (active); `Cn1c(/C(C#N)=C/C2CC=CCC2)nc2ccccc21` (stereo not given): 45.5% (inactive).
On to `COC(=O)c1sccc1NC(=O)c1csc(C)c1`, for which the inhibition is 49% (inactive).
Turning to `CCOc1ccccc1N/C=C(\C#N)c1nc2ccccc2n1C`, the inhibition was 26.1% (inactive).
Next, `COc1ccc(CN2CC(C(=O)NCCN3CCN(c4ccccc4F)CC3)CC2=O)cc1` (stereo not given): 29.6% (inactive); `O=c1c(O)c(-c2cccs2)oc2ccccc12`: 91% (active); `O=C1C(Cl)=C(N2CCN(c3ccccc3[N+](=O)[O-])CC2)C(=O)c2ccccc21`: 68.8% (active).
With `COc1ccc(-c2cn3cccnc3n2)cc1Br`, the inhibition is 78.9% (active).
For the compound `COc1cc2nc(Cl)nc(N3CCN(C)CC3)c2cc1OC`, the inhibition is 30% (inactive).
Next, `O=S(=O)(/C=C/c1ccccc1)NC1CCCCCCC1`: 66.8% (active); `Cc1ccccc1OCC(=O)Nc1cccc(N(C)S(C)(=O)=O)c1`: 34.6% (inactive).
Next, `CC1CCN(c2nc(NCc3ccco3)nc(N)c2[N+](=O)[O-])CC1`: 73% (active); `COC1=C(Nc2ccc(O)cc2)C(=O)c2ccccc2C1=O`: 40.2% (inactive).
Next, `Cc1[nH]n(-c2ccccc2)c(=O)c1C(C[N+](=O)[O-])c1ccc(Cl)cc1` (stereo not given): 87.4% (active); `Cc1cc(C)c(NC(=O)/C(=C/c2ccccc2)c2ccccc2)c(C)c1`: 31.6% (inactive); `COC(=O)c1c(S(=O)(=O)NCc2ccccc2)sc(C(=O)O)c1C`: 32.3% (inactive).
As for `CCc1oc2ccccc2c1C(=O)CCN1CCCCC1`, the inhibition was 66.5% (active).
As to `CCN1c2ccccc2-c2nc3ccccc3n2C1c1cccs1` (stereo not given), the inhibition is 63.7% (active).
For the compound `CC1(C)CCSC(/C=C/c2ccccc2)=N1`, the inhibition was 92% (active).
Next, `COC(=O)c1c(N)c(C#N)c2n1CCCCC2`: 37.8% (inactive); `CC(C)C(NC(=O)CN1C(=O)c2ccccc2S1(=O)=O)C(C)C`: 33.5% (inactive); `COc1ccc(C2NCCc3c2[nH]c2ccccc32)cc1CSc1nc2ccccc2s1` (stereo not given): 50% (active).
Turning to `COc1ccc(CCN(C)C2CC(=O)N(c3ccccc3)C2=O)cc1OC` (stereo not given), the inhibition is 51% (active).
Next, `CSc1ccc(C(=O)C2CCCN(C(=O)c3ccc4c(c3)no[n+]4[O-])C2)cc1` (stereo not given): 19.9% (inactive); `COc1ccc(/C=C(/C(=O)c2cccs2)N2C=CC=CC2=C(C#N)C#N)cc1`: 51.5% (active).
Next, `Cc1cccc(N=C2NC(=O)/C(=C\c3cccs3)S2)c1`: 62.8% (active); `CCN1CCN(Cc2cccc(Oc3ccccc3)c2)CC1`: 40% (inactive).
For the compound `O=C(N/N=C/c1cccc(F)c1)c1c(O)c2ccccc2[nH]c1=O`, the inhibition is 38.5% (inactive).
Next, `COc1ccc(NCc2ccc([N+](=O)[O-])s2)cc1`: 30.4% (inactive).
With `CCCCN(CC)S(=O)(=O)c1ccccc1`, the inhibition was 8.05% (inactive).
With `Cc1ccc(S(=O)(=O)NC2=NCN(CCOC(=O)c3ccc([N+](=O)[O-])cc3)CN2)cc1`, the inhibition is 14.1% (inactive).
Next, `Cc1ccc2cc3cc(C(=O)NCCCN4CCc5ccccc5C4)oc3nc2c1`: 35% (inactive); `Cc1c(-c2ccccc2)[n+](=O)c2c(n1[O-])CCC2`: -7.75% (inactive); `CCOC(=O)n1c(=O)n(Cc2ccccc2)c2ccccc21`: 47.1% (inactive).
Next, `Cc1ccc(C(=O)O)cc1N=Cc1cc(Br)cc(Br)c1O`: 83.5% (active).
On to `Brc1ccc(C=Nc2ccc(Nc3ccccc3)cc2)s1`, for which the inhibition was 56.1% (active).
Next, `C#CCCCCCCC#CCN(C)C`: 33.6% (inactive); `CCCCNC1CCS(=O)(=O)C1` (stereo not given): 37.9% (inactive); `CN(C)CCCN(C(=O)CCOc1ccccc1)c1nc2c(F)cccc2s1`: 56% (active).
On to `O=S(=O)(c1ccc(Br)cc1)N1CCCN(Cc2cccc(F)c2)CC1`, for which the inhibition was 61.5% (active).
Take `CCOC(=O)C1CCCN(Cc2ccc(OCC)cc2)C1` (stereo not given): the inhibition is 30.4% (inactive).
On to `O=C(Cc1noc2ccccc12)Nc1ccc(Cl)cc1`, for which the inhibition was 61.3% (active).
Next, `COc1ccccc1C(=O)Nc1nc2nc(-c3ccccc3)cc(=O)n2[nH]1`: 15.4% (inactive); `CC1(C)COC(/C=C/c2ccc([N+](=O)[O-])cc2)=N1`: 83.1% (active); `O=C(COc1ccc(Cl)cc1)Nc1ccc2c(c1)CCC2`: 71.5% (active).
